Laboratory results published in article PMC7862700, “An all-to-all approach to the identification of sequence-specific readers for epigenetic DNA modifications on cytosine”.

How the values were obtained:
Test in all cases: DAPPL (digital affinity profiling via proximity ligation, sequencing); 10 mM Tris-HCl pH 7.5, 50 mM NaCl, 1 mM DTT, 4% glycerol, room temperature, 30 min; GST-TFs on glutathione beads, 16-mer random dsDNA library, 0.1% formaldehyde crosslink after washing; high values mean tight binding
[1] = biological target: T1, FLI1 (Homo sapiens, UniProt Q01543 1-452); settings: protein: recombinant; tags: N-terminal GST; dsDNA, one strand shown
T1 sequence: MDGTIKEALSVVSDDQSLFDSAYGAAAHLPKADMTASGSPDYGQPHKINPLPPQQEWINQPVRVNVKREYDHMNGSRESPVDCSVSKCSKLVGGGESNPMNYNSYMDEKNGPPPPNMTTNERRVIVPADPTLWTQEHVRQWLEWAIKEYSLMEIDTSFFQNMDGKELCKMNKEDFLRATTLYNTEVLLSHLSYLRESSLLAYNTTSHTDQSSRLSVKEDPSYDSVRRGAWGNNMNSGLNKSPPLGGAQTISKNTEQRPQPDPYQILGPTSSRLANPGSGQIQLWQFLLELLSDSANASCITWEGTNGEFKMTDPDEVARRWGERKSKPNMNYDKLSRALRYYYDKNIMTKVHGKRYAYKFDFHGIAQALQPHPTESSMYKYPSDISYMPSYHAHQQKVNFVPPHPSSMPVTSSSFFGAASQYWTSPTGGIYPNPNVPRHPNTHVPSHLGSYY
Outline: (§1)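 The binding signal reported is, for every hexamer, its read frequency for a factor over its read frequency for the tag-only sample. Reads came from pools of yeast-expressed, GST-fused human transcription factors on glutathione beads, barcoded with DNA and mixed with that sample, which were incubated with 200 nmole of a random double-stranded 16-mer DNA library in Tris/NaCl/DTT/glycerol buffer at room temperature for 30 min. After washing, the pools were crosslinked with 0.1% formaldehyde, proximity-ligated with BsaI/T4 ligase for 1 h at 37 °C, PCR-amplified and sequenced on an Illumina NextSeq500.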

[2] = biological target: T2, ELK1 (Homo sapiens, UniProt P19419 1-428); settings: protein: recombinant; tags: N-terminal GST; dsDNA, one strand shown
T2 sequence: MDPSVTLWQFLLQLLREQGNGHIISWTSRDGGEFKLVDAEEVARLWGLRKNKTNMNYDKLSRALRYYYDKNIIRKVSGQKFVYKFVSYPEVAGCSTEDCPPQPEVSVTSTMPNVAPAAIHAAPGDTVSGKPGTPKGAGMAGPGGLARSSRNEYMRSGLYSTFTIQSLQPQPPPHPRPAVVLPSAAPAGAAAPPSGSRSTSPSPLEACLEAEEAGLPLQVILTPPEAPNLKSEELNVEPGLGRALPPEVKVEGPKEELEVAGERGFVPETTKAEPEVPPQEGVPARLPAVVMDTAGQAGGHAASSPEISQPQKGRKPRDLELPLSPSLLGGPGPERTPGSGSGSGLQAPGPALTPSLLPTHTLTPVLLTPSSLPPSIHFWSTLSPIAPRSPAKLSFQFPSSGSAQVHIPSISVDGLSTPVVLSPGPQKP
Outline: as §1

[3] = biological target: T3, GABPA (Homo sapiens, UniProt Q06546 1-454); settings: protein: recombinant; tags: N-terminal GST; dsDNA, one strand shown
T3 sequence: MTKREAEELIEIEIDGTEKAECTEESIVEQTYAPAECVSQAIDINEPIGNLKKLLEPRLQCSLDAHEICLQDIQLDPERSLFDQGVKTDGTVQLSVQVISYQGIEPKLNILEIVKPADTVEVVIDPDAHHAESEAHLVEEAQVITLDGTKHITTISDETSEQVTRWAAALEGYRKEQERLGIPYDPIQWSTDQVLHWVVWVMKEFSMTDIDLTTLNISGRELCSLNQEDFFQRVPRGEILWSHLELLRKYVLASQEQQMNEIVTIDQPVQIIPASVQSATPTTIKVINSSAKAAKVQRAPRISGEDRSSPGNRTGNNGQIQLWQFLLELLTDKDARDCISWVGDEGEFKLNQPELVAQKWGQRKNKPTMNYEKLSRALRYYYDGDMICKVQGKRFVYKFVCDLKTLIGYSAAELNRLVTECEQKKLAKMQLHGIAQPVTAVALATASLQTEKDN
Outline: as §1

[4] = biological target: T4, ERG (Homo sapiens, UniProt P11308 1-479); settings: protein: recombinant; tags: N-terminal GST; dsDNA, one strand shown
T4 sequence: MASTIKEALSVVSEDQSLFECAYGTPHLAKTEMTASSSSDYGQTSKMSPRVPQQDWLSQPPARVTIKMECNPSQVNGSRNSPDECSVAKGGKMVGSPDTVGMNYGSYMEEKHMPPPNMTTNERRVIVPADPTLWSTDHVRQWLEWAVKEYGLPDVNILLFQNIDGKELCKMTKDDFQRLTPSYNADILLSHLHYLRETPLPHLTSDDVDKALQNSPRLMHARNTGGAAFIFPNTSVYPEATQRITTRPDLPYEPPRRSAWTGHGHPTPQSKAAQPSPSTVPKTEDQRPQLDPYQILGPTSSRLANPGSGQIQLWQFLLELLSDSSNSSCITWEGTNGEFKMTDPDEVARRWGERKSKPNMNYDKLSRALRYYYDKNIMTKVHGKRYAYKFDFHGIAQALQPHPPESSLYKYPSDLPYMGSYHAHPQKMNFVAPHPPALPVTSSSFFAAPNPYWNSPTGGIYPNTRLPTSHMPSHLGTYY
Outline: as §1

[5] = biological target: ELF1 (Homo sapiens, UniProt P32519 1-619); settings: protein: recombinant; tags: N-terminal GST; dsDNA, one strand shown
Outline: as §1

[6] = biological target: T5, EHF (Homo sapiens, UniProt Q9NZC4 1-300); settings: protein: recombinant; tags: N-terminal GST; dsDNA, one strand shown
T5 sequence: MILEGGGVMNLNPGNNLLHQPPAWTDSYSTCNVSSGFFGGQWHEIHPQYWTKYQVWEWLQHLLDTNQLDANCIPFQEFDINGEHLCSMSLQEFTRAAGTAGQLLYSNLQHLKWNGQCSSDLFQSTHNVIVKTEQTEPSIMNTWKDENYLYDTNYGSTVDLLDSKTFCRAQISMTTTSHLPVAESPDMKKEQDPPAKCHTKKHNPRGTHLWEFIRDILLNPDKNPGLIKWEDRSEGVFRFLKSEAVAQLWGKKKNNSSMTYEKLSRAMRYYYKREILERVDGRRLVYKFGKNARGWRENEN
Outline: as §1

[7] = biological target: SPI1 (Homo sapiens, UniProt P17947 1-270); settings: protein: recombinant; tags: N-terminal GST; dsDNA, one strand shown
Outline: as §1

[8] = biological target: SPIB (Homo sapiens, UniProt Q01892 1-262); settings: protein: recombinant; tags: N-terminal GST; dsDNA, one strand shown
Outline: as §1

[9] = biological target: T6, ELK3 (Homo sapiens, UniProt P41970 1-407); settings: protein: recombinant; tags: N-terminal GST; dsDNA, one strand shown
T6 sequence: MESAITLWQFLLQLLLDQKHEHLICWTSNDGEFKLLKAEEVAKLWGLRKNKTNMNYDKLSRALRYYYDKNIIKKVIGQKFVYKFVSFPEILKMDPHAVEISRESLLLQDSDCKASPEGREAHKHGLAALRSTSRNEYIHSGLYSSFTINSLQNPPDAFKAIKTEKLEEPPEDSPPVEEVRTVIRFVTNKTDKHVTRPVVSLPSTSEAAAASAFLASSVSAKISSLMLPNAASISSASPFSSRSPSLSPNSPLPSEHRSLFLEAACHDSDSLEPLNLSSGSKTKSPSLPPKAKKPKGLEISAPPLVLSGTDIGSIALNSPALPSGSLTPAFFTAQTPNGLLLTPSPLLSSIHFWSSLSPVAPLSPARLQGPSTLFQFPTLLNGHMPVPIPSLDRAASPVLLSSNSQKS
Outline: as §1

[10] = biological target: T7, FEV (Homo sapiens, UniProt Q99581 1-238); settings: protein: recombinant; tags: N-terminal GST; dsDNA, one strand shown
T7 sequence: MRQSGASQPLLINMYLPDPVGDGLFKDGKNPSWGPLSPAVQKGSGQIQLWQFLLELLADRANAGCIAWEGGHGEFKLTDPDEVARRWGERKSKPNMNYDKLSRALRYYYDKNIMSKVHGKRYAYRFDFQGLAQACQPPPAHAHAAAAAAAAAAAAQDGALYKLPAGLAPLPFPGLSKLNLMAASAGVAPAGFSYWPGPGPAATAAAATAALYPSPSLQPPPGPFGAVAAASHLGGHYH
Outline: as §1

[11] = biological target: ETV5 (Homo sapiens, UniProt P41161 1-510); settings: protein: recombinant; tags: N-terminal GST; dsDNA, one strand shown
Outline: as §1

[12] = biological target: HSF1 (Homo sapiens, UniProt Q00613 1-529); settings: protein: recombinant; tags: N-terminal GST; chain copies: 3; dsDNA, one strand shown
Outline: as §1

[13] = biological target: T8, SPIC (Homo sapiens, UniProt Q8N5J4 1-248); settings: protein: recombinant; tags: N-terminal GST; dsDNA, one strand shown
T8 sequence: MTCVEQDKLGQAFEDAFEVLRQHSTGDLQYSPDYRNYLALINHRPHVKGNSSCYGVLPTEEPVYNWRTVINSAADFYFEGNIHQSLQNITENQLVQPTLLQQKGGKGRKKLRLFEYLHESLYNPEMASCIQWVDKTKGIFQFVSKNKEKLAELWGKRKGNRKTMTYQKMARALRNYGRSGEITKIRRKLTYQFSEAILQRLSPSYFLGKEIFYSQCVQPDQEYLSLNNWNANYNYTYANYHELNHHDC
Outline: as §1

[14] = biological target: ELF4 (Homo sapiens, UniProt Q99607 1-663); settings: protein: recombinant; tags: N-terminal GST; dsDNA, one strand shown
Outline: as §1

[15] = biological target: T9, ELK4 (Homo sapiens, UniProt P28324-2 1-405); settings: protein: recombinant; tags: N-terminal GST; dsDNA, one strand shown
T9 sequence: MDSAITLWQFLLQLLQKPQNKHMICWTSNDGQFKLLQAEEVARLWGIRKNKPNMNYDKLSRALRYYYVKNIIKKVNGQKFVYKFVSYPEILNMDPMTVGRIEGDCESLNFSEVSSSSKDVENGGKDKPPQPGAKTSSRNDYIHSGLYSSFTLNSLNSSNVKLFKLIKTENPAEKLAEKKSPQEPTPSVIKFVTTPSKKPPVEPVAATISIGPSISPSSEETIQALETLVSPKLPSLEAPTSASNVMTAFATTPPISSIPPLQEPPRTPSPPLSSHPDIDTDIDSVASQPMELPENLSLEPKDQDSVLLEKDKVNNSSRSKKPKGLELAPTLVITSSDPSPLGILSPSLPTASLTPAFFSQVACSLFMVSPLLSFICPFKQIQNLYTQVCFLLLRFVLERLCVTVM
Outline: as §1

[16] = biological target: T10, ETV2 (Homo sapiens, UniProt O00321 1-342); settings: protein: recombinant; tags: N-terminal GST; dsDNA, one strand shown
T10 sequence: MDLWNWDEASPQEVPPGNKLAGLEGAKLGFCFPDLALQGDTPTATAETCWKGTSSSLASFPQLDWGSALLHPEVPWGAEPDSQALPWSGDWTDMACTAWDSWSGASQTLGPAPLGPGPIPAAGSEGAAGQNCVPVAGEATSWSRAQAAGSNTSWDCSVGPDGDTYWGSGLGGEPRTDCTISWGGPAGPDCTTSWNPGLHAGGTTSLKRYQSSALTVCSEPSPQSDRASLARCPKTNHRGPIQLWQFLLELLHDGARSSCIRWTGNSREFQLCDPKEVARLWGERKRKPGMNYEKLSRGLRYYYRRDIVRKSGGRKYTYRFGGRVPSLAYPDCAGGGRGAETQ
Outline: as §1

[17] = biological target: T11, ELF3 (Homo sapiens, UniProt P78545 1-371); settings: protein: recombinant; tags: N-terminal GST; dsDNA, one strand shown
T11 sequence: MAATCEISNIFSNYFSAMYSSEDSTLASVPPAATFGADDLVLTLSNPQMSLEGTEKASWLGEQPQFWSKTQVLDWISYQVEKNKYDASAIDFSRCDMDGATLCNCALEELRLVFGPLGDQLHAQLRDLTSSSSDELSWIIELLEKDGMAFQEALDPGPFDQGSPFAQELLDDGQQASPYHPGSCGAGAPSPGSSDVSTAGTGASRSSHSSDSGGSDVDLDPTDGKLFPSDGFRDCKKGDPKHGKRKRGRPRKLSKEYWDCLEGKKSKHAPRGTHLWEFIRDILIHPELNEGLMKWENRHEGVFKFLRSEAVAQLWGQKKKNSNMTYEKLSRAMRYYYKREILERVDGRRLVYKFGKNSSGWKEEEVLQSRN
Outline: as §1

[18] = biological target: ETV1 (Homo sapiens, UniProt P50549 1-477); settings: protein: recombinant; tags: N-terminal GST; dsDNA, one strand shown
Outline: as §1

Sequence of ELF4 (Q99607 whole entry): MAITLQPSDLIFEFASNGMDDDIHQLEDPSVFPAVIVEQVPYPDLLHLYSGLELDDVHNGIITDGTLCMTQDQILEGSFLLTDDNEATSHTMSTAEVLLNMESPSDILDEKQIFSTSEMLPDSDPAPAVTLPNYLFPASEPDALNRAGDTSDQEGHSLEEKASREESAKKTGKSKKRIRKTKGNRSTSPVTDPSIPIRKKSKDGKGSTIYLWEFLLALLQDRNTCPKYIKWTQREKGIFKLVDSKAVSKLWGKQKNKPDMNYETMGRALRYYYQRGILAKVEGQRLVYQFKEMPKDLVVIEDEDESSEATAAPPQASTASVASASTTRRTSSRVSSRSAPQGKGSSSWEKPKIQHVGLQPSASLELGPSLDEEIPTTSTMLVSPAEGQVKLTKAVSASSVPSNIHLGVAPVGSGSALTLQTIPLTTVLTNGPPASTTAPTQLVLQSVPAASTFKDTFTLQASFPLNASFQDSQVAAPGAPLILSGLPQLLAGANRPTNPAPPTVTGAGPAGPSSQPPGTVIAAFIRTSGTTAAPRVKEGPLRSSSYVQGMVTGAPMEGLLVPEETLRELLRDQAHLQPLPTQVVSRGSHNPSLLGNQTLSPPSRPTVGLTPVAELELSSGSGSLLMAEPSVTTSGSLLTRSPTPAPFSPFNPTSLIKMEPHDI
Sequence of ETV1 (P50549 whole entry): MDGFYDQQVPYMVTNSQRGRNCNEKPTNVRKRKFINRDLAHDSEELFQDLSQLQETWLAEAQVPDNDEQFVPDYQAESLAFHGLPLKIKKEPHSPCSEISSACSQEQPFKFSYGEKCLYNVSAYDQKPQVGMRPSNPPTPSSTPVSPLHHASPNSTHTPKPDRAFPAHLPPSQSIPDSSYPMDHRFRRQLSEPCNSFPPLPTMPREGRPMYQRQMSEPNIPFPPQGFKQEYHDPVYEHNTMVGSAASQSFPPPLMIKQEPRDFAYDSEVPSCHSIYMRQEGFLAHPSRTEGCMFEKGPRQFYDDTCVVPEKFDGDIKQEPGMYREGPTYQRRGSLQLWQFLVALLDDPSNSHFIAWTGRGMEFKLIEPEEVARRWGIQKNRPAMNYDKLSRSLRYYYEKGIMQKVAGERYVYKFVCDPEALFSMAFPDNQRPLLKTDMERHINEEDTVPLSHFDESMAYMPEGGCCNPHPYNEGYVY
Sequence of ELF1 (P32519 whole entry): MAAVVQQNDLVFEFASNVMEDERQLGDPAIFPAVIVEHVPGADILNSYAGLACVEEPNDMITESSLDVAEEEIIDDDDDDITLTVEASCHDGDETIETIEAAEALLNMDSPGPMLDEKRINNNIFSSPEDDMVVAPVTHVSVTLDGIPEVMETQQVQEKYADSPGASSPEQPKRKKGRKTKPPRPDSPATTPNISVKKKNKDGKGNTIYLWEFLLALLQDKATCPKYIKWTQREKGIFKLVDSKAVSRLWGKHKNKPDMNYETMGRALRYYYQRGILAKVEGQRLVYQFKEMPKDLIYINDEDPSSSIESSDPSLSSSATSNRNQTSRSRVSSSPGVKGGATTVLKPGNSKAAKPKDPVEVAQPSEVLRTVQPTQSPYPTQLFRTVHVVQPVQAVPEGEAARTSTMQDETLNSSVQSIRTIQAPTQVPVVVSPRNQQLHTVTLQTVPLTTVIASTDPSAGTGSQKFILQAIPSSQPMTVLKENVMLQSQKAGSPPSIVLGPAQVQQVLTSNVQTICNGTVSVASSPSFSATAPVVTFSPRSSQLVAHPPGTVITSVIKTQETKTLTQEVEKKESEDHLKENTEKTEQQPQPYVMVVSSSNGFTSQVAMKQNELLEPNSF
Sequence of SPIB (Q01892 whole entry): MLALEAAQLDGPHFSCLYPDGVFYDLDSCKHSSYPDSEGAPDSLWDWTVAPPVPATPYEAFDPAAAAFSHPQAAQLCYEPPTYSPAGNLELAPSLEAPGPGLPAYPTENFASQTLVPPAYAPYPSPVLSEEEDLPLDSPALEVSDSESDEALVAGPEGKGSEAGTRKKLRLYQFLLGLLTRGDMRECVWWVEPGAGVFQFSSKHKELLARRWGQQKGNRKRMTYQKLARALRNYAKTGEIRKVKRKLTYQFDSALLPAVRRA
Sequence of ETV5 (P41161 whole entry): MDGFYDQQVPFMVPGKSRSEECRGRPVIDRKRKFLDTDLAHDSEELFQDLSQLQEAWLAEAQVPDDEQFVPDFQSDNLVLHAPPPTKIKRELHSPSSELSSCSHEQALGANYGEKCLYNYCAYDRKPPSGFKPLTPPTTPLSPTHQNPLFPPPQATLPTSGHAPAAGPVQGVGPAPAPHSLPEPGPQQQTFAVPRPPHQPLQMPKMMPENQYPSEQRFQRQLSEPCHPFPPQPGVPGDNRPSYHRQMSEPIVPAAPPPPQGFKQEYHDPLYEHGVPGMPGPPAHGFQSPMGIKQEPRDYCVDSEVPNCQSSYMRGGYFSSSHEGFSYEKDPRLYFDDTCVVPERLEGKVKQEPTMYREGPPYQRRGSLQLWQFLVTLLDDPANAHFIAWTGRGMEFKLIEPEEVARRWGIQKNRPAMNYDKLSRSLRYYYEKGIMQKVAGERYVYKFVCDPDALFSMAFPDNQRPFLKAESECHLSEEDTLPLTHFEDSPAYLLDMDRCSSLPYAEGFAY
Sequence of HSF1 (Q00613 whole entry): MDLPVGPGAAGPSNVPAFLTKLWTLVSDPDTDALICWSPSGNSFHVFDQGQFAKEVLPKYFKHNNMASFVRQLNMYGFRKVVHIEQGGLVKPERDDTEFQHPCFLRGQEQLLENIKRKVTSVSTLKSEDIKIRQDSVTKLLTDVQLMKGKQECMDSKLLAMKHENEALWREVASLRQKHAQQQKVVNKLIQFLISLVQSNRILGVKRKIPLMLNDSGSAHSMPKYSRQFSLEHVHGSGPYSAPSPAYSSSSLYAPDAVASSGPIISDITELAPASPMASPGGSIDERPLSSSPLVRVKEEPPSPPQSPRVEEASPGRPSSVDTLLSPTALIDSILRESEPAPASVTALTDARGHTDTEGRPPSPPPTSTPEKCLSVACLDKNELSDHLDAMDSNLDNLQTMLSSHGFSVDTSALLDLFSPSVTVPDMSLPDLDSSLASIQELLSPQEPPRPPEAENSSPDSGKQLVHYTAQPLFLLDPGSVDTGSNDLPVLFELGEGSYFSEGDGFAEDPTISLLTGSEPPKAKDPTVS

ACGAAC
binding signal [1]: 1.11 fold enrichment (6-mer frequency, TF over GST control) | binding signal [2]: 1.15 fold enrichment (6-mer frequency, TF over GST control) | binding signal [3]: 1.19 fold enrichment (6-mer frequency, TF over GST control) | binding signal [4]: 1.15 fold enrichment (6-mer frequency, TF over GST control) | binding signal [5]: 1.24 fold enrichment (6-mer frequency, TF over GST control) | binding signal [6]: 1.12 fold enrichment (6-mer frequency, TF over GST control) | binding signal [7]: 1.1 fold enrichment (6-mer frequency, TF over GST control) | binding signal [8]: 1.22 fold enrichment (6-mer frequency, TF over GST control) | binding signal [9]: 1.13 fold enrichment (6-mer frequency, TF over GST control) | binding signal [10]: 1.15 fold enrichment (6-mer frequency, TF over GST control) | binding signal [11]: 1.22 fold enrichment (6-mer frequency, TF over GST control) | binding signal [12]: 1.19 fold enrichment (6-mer frequency, TF over GST control) | binding signal [13]: 1.07 fold enrichment (6-mer frequency, TF over GST control) | binding signal [14]: 1.22 fold enrichment (6-mer frequency, TF over GST control) | binding signal [15]: 1.18 fold enrichment (6-mer frequency, TF over GST control) | binding signal [16]: 1.18 fold enrichment (6-mer frequency, TF over GST control) | binding signal [17]: 1.22 fold enrichment (6-mer frequency, TF over GST control) | binding signal [18]: 1.09 fold enrichment (6-mer frequency, TF over GST control)
